The full list was thinned out, with hits kept by preference.
HIV RNase H inh-1 – inhibitors of HIV-1 reverse transcriptase RNase H; RT-RNase H RNA/DNA duplex cleavage, fluorescence; inhibition, % at 10 µM; 65,000 tested, 1.9% active; AID 565; in the data active = inhibition above about 50%
HIV RNase H inh-2 – confirmation of HIV-1 reverse transcriptase RNase H inhibitors | shares compounds with HIV RNase H inh-1 | Recombinant RT RNase H, fluorescent RNA/DNA duplex cleavage | inhibition, % at 10 µM | 1,000 tested, 39% active; in the data active = inhibition above about 48%; inconclusive = no clear call, values can overlap the other calls
Active calls of the source: *; ? = inconclusive.

SMILES | HIV RNase H inh-1 | others
CCc1c(C)nc(Nc2nc(C)c3cc(OC)ccc3n2)[nH]c1=O | -46
CC(C)(C)c1ccc(-c2cc(N)n[nH]2)cc1 | -8
CC(C)c1nc(=S)c2ccccc2[nH]1 | 23
O=c1c2c([nH]c3ccc(Br)cc13)CCCC2 | -2
Cc1ccc(-n2nc(C)c3c2NC(=O)CSC3c2ccc3c(c2)OCO3)cc1 (stereo not given) | 60* | HIV RNase H inh-2=64*
CCOC(=O)C1=C(C)N=c2s/c(=C3\C(=O)Nc4ccccc43)c(=O)n2C1c1ccc2c(c1)OCO2 (stereo not given) | 86* | HIV RNase H inh-2=67*
CC(O)c1n(C)c(Cl)c[n+]1C (stereo not given) | -1
COC(=O)NCc1cccc(CNC(=O)OC)c1 | -42
CSc1cccc(NC(=O)c2ccco2)c1 | -3
COc1ccc(CN(Cc2cc3cc4c(cc3[nH]c2=O)OCO4)C(=O)NC2CCCCC2)cc1 | 0
Clc1ccccc1-c1nn2c(COc3ccccc3)nnc2s1 | -2
NS(=O)(=O)c1ccc(C(=O)O)cc1 | -7
O=C(c1cccs1)c1cn(CC(=O)N2CCc3ccccc3C2)c2ccccc12 | -15
CC(C)(C)c1ccc(O)c(N)c1 | 86* | HIV RNase H inh-2=?
O=C(Nc1cccc(C(F)(F)F)c1)N1CCC(c2nc(-c3ccc(F)cc3)no2)CC1 | 67* | HIV RNase H inh-2=47
CC(C)N1C(=O)CCC1C(=O)NCCc1ccccc1 (stereo not given) | 5
COC(=O)c1c(NC(=O)c2ccco2)sc(C)c1C | 9
OCCN(CCO)c1ncnc2c1sc1nc(N3CCOCC3)c3c(c12)CCCC3 | -44
Cn1c(=O)c(C(=O)Nc2cccnc2)c(O)c2ccccc21 | -13
O=C(c1ccc(Cn2cc(Br)cn2)o1)n1cccn1 | -12
CC(OC(=O)c1ccncc1)C(=O)Nc1cccc(Cl)c1 (stereo not given) | -17
Cc1nc2sc3c(c2c(=O)o1)CCCC3 | -50
COC(=O)C1=C(C(=O)c2ccccc2)C(c2cccs2)n2nnnc2N1 (stereo not given) | -1
CCCCn1nc(C(=O)O)ccc1=O | -8
Cn1c(-c2ccc3c(c2)OCO3)cnc1NCc1cccc(Cl)c1 | -2
SMILES | HIV RNase H inh-1 | others
Cc1nc(C)c(C(=O)Nc2nc3c(C)cccc3s2)o1 | 86* | HIV RNase H inh-2=68*
COc1ccc(NC(C)=O)cc1NC(=O)CN1CCN(CC(=O)Nc2ccc(Cl)cc2)CC1 | -6
O=c1[nH]cnc2scc(C3COc4ccccc4O3)c12 (stereo not given) | -14
Cc1cccc(Cn2c(=O)n(Cc3ccco3)c(=O)c3ccccc32)c1 | -40
O=C(NCC(c1cccnc1)N1CCN(c2ccc(F)cc2)CC1)c1ccc(F)cc1 (stereo not given) | -9
CCN(CC)S(=O)(=O)c1ccc(NC(=O)Cn2c(=O)sc3ccccc32)cc1 | -8
N#CC1=C2SCCN2C(=O)C(C#N)C12CCCCC2 (stereo not given) | -8
O=C(COC(=O)c1ccc(S(=O)(=O)N2CCOCC2)cc1)Nc1nc(-c2ccccc2)cs1 | -3
CS(=O)(=O)N1CCN(c2nc(-c3ccccc3)cs2)CC1 | -1
COc1ccc(N2C(=O)CC(N3CCN(c4nc5ccccc5s4)CC3)C2=O)cc1 (stereo not given) | -14
N#Cc1c(NC(=O)c2ccc(Cn3cc(Br)cn3)o2)sc2c1CCCCCC2 | 88* | HIV RNase H inh-2=62*
Brc1cnn(-c2nc(N3CCOCC3)nc(N3CCOCC3)n2)c1 | -27
C=CCNC(=O)CCCOc1cc(C)ccc1C | -4
CCOC(=O)c1[nH]c(C)c(C(=O)N2CCN(C(=O)OCC)CC2)c1CC | 4
CC(C)(C)C(=O)CNS(=O)(=O)c1ccc(S(=O)(=O)NC2CCCC2)cc1 | 2
O=C(CSc1nnc(NC(=O)c2ccco2)s1)NC1CCCCC1 | 6
O=C(OCCn1cncn1)c1cc2ccccc2oc1=O | -14
CCn1c2ccccc2c2nnc(SCC(=O)NC(CC(C)C)C(=O)OC)nc21 (stereo not given) | 5
COc1ccc(C2C3=C(CC(C)(C)CC3=O)Nc3c2c(=O)[nH]c(=O)n3Cc2ccccc2)cc1OC (stereo not given) | 5
N#Cc1nc(-c2ccco2)oc1NCCCn1ccnc1 | -2
O=c1c2[nH]c3ccccc3c2ncn1CCN1CCCCC1 | 78* | HIV RNase H inh-2=37
CCc1nc2sc(C)c(C)c2c(=O)n1CCO | -3
CC1CC(C)CN(S(=O)(=O)c2ccc(C(=O)Nc3nnc(-c4cccs4)o3)cc2)C1 (stereo not given) | 74* | HIV RNase H inh-2=?
Cc1cc(C)n2c(=S)[nH]nc2n1 | 74* | HIV RNase H inh-2=67*
Cc1cc(C)nc(N2CCCC(C(=O)Nc3ccc4nc(C)c(C)nc4c3)C2)n1 (stereo not given) | -3
SMILES | HIV RNase H inh-1 | others
COc1cccc(C(=O)OCC(=O)Nc2ccccc2N2CCOCC2)c1 | -1
C=CCn1c(SCC(=O)NC(=O)NCc2ccco2)nc2sc(C)c(C)c2c1=O | 92* | HIV RNase H inh-2=63*
c1ccc(-c2cc(-c3nn4c(-c5ccco5)nnc4s3)c3ccccc3n2)cc1 | 75* | HIV RNase H inh-2=26
CCn1cc(C(=O)N2CCCc3ccccc32)c2cc(OC)c(OC)cc2c1=O | -16
CCOC(=O)C1=C(CS(=O)(=O)c2ccc(F)c(C)c2)NC(=O)NC1c1ccc(O)c(O)c1 (stereo not given) | 24
CCOC(=O)C1CCN(C(=O)c2sc3nc(-c4ccc(F)cc4)cn3c2C)CC1 | 0

Screening results from PubChem BioAssay.
